22 compounds from PubChem BioAssay (EPA / NIEHS) can be followed below.

In general, AC50 refers to the concentration at which the activity in the assay is half-maximal.

The target in experiment [1] is Sodium channel protein type 1 subunit alpha (Rattus norvegicus) (UniProt P04774). The experiment can be described thus: NVS_IC_rNaCh_site2: NovaScreen (NVS) Ion Channel Assay for rat Sodium Channel, Site 2 (NaCh) (AID 2283322).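 Note: hit means loss of radioligand binding signal relative to DMSO so AC50 marks displacement.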 Summed up:
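Initial duplicate single-point testing at 25 uM, followed by concentration-response runs for actives. Binding of radioligand to rat forebrain membranes quantified after 1 h via filter-based radiodetection.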

The target of experiment [2] is human Adenosine A2a Receptor (AdoRA2a), ADORA2A (gene 135) (UniProt P29274). The experiment can be described thus: NVS_GPCR_hAdoRA2a: NovaScreen (NVS) G Protein-Coupled Receptor Assay for human Adenosine A2a Receptor (AdoRA2a) (AID 2283256). The procedure, abridged:
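Compounds screened in duplicate at 25 uM, with actives followed up in concentration series, for displacement of a radioligand from HEK293-derived receptor protein. Bound counts read by filter scintillation at 1.5 hours, DMSO as baseline.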

For experiment [3], the target named is Muscarinic acetylcholine receptor M2 (Homo sapiens) (UniProt P08172). Description: NVS_GPCR_hM2: NovaScreen (NVS) G Protein-Coupled Receptor Assay for human Muscarinic, M2 Receptor (AID 2283273). Summed up: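 Radioligand competition binding, cell-free, receptor from CHO; 1 h incubation; scintillation detection. Primary testing at 25 uM in duplicate.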
Sequence of Muscarinic acetylcholine receptor M2 (Homo sapiens) (P08172 whole entry, looked up): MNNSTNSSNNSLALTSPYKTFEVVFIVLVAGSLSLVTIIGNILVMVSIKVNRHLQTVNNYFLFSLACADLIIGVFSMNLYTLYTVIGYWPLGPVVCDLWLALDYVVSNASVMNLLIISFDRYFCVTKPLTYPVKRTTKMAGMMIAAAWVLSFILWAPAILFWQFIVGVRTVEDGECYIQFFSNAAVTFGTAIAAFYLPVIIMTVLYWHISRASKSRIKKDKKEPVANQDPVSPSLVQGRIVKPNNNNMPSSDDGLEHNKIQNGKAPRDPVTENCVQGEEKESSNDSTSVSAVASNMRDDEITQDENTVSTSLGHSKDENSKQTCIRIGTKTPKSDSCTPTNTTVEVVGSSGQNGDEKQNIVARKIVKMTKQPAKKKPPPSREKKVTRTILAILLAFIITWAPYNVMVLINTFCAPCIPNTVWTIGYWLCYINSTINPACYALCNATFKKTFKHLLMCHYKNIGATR
Experiment [4] addresses human Thromboxane A2 Receptor (TXA2), TBXA2R (gene 6915) (UniProt P21731). Description: NVS_GPCR_hTXA2: NovaScreen (NVS) G Protein-Coupled Receptor Assay for human Thromboxane A2 Receptor (TXA2) (AID 2283282).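 Note: actives reduce bound radioligand signal relative to DMSO baseline.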 The procedure, abridged:
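Cell-free radioligand binding on membrane protein from human platelets; radioligand displacement read by filter-based scintillation counting after 1 h. Primary screen in duplicate at 25 uM, actives then run in concentration series; loss of signal versus DMSO.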

Experiment [5] addresses human Neurokinin, NK2 Receptor, TACR2 (gene 6865) (UniProt P21452). The experiment can be described thus: NVS_GPCR_hNK2: NovaScreen (NVS) G Protein-Coupled Receptor Assay for human Neurokinin, NK2 Receptor (AID 2283278).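 Note: actives reduce bound radioligand signal relative to DMSO baseline.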 The procedure, abridged:
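Radioligand binding on membranes from CHO cells expressing receptor, filter-based scintillation read 4 h after dosing. Initial duplicate screen at 25 uM, actives in concentration series; loss of signal versus DMSO.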

Experiment [6] deals with human Opioid Receptor Mu (Opiate Mu), OPRM1 (gene 4988) (UniProt P35372). Description: NVS_GPCR_hOpiate_mu: NovaScreen (NVS) G Protein-Coupled Receptor Assay for human Opioid Receptor Mu (Opiate Mu) (AID 2283290).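 Note: hits lower bound tracer signal versus DMSO meaning displacement of the ligand.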 The procedure, abridged:
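Radioligand displacement binding on membranes from CHO cells expressing the receptor, 2.5 h after dosing, filter-based scintillation counting; loss of signal vs DMSO baseline. Screened in duplicate at 25 uM, actives then run in concentration series.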

The target in experiment [7] is guinea pig Opioid, Kappa 1 Receptor (OpiateK), OPRK1 (gene 100135587) (UniProt P41144). Description: NVS_GPCR_gOpiateK: NovaScreen (NVS) G Protein-Coupled Receptor Assay for guinea pig Opioid, Kappa 1 Receptor (OpiateK) (AID 2283252).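 Note: radioligand displacement from kappa opioid receptor in guinea pig cerebellar membranes; active means reduced radioligand binding relative to DMSO.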 Summed up: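 Radioligand competition binding using guinea pig cerebellum membrane fraction; 2 h exposure; filter radiodetection. Single concentration 25 uM (duplicate), follow-up concentration-response for actives.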
Sequence of guinea pig Opioid, Kappa 1 Receptor (OpiateK), OPRK1 (gene 100135587) (P41144 whole entry, looked up): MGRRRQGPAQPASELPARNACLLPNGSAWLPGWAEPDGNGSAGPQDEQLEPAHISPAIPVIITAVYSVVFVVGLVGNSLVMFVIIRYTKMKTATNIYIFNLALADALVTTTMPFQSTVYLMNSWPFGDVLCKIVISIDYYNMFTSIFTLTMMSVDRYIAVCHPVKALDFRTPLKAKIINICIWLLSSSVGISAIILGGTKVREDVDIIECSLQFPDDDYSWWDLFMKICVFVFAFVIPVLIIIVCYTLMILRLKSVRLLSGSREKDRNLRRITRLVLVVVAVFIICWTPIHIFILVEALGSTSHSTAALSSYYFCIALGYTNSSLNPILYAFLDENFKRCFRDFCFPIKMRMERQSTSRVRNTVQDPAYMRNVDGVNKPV

Experiment [8] deals with human Peripheral-type Benzodiazepine Receptor (PBR), TSPO (gene 706) (UniProt P30536). Description: NVS_MP_hPBR: NovaScreen (NVS) Membrane Protein Assay for human Peripheral-type Benzodiazepine Receptor (PBR) (AID 2283331).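 Note: hits reduce radioligand binding relative to DMSO baseline.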 The procedure, abridged: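 Using human colon-derived membranes, this one-endpoint binding test reads radioligand loss by scintillation after 1 h. Screening started at 25 uM in duplicate, with positive and negative controls on every plate, and actives moved to dose series.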
Sequence of human Peripheral-type Benzodiazepine Receptor (PBR), TSPO (gene 706) (P30536 whole entry, looked up): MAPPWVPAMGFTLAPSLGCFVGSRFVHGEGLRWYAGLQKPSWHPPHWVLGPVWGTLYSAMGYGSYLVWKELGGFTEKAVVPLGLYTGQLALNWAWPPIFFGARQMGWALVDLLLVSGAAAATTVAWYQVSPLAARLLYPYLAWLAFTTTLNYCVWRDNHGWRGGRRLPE

Experiment [9] in a line: NVS_IC_rCaBTZCHL: NovaScreen (NVS) Ion Channel Assay for Calcium Channel, Type L, Benzothiazepine Site (CaBTZCHL) (AID 2283337). The procedure, abridged: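 Test chemicals were added to rat cortical membranes and incubated 1.5 h with a tritiated or iodinated radioligand for the benzothiazepine site. Bound ligand was separated by filtration and counted. Actives from the 25 uM duplicate screen were retested in concentration series.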

Experiment [10] concerns the target rat Thyrotropin Releasing Hormone Receptor (TRH), Trhr (gene 25570) (UniProt Q01717). Description: NVS_GPCR_rTRH: NovaScreen (NVS) G Protein-Coupled Receptor Assay for rat Thyrotropin Releasing Hormone Receptor (TRH) (AID 2283329).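 Note: hit means lower bound tracer signal versus DMSO baseline.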 Summed up: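 Rat forebrain membranes; radioligand displacement at TRH receptor by filter-based scintillation counting, read 4 h after dosing. Duplicate single-point screen at 25 uM, actives rerun in concentration series; loss of signal relative to DMSO.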

In experiment [11] the target is Estrogen receptor (Homo sapiens) (UniProt P03372). Description: NVS_NR_hER: NovaScreen (NVS) Nuclear Receptor Binding Assay for human Estrogen Receptor (ER) (AID 2283348). The procedure, abridged: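 Radiodetection of ligand displacement in a lysate-based, cell-free format using MCF7 extracts, read at 18 hours. Duplicate 25 uM primary testing, then concentration series for actives.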
Sequence of Estrogen receptor (Homo sapiens) (P03372 whole entry, looked up): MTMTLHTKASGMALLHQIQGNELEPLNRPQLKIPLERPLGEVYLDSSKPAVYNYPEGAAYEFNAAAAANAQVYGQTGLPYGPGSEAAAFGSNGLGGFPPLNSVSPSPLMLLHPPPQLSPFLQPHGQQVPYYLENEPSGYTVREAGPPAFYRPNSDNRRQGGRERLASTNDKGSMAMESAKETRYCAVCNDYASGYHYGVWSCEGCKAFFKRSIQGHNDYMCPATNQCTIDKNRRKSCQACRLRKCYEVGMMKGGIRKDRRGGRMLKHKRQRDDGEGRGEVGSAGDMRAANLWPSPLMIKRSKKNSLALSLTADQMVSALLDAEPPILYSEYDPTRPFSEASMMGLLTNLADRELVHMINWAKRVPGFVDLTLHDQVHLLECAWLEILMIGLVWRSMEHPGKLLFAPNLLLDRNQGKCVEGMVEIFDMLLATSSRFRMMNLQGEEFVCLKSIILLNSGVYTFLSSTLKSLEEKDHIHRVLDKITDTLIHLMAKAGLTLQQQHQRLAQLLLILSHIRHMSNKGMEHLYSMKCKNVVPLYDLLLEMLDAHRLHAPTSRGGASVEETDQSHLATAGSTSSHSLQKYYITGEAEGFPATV

The target is the same in experiment [12]. The experiment can be described thus: OT_ER_ERaERa_1440: Odyssey Thera (OT) 24-hour HEK293T Protein-Complementation Assay for Estrogen Receptor-alpha/-alpha Homodimer (AID 2283349).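 Note: hits raise fluorescence above DMSO for agonists and antagonists alike.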 The procedure, abridged:
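Stably transfected HEK293T; ERα LBD homodimer PCA. 24 h dosing, fluorescence intensity read, gain-of-signal vs DMSO.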

For experiment [13] the target is unchanged. Description: OT_ER_ERaERa_0480: Odyssey Thera (OT) 8-hour HEK293T Protein-Complementation Assay for Estrogen Receptor-alpha/-alpha Homodimer (AID 2283351).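 Note: rise in fluorescence from reassembled reporter fragments on ERα LBD homodimer in nucleus or whole cell.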 The procedure, abridged:
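Cells were treated for 8 hours, then imaged on a laser scanning plate cytometer. Complementation of reporter fragments fused to the human ERα ligand-binding domain (residues 310-547) in HEK293T gave fluorescence, and gain of signal over vehicle was fitted.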

Experiment [14] concerns the target Androgen Receptor/SRC-1 Co-activator, AR (gene 367) (UniProt P10275). Description: OT_AR_ARSRC1_0960: Odyssey Thera (OT) 16-hour HEK293T Protein-Complementation Assay for Androgen Receptor/SRC-1 Co-activator (AID 2283353).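 Note: actives raise the signal above DMSO so potency reflects increased AR and SRC-1 complex.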 Summed up:
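Stable HEK293T line carries AR and SRC-1 each linked to a Venus fragment; chemicals are applied for 16 h, cells imaged at two wavelengths, and the 488 nm nucleus/cytoplasm ratio is taken as the signal, rising relative to DMSO.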

Inconclusive results are not listed. The source made the active and inactive calls. Rule for the calls: active = hit-call score of the fitted dose curve at least 0.9, where 1 is the maximum; inconclusive = response in the unintended direction; inactive = score below 0.9.

Sequence of human Neurokinin, NK2 Receptor, TACR2 (gene 6865) (P21452 whole entry, looked up): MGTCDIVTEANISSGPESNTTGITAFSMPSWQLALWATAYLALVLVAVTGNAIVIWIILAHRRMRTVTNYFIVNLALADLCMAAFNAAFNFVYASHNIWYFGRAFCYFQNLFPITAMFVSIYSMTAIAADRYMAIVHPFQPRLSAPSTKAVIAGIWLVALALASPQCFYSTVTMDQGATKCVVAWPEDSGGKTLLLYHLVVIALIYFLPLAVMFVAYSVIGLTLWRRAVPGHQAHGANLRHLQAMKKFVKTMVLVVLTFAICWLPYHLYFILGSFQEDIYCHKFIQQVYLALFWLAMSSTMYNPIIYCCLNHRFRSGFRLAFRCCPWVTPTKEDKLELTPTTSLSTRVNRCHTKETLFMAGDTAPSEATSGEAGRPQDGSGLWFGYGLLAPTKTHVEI
Sequence of human Opioid Receptor Mu (Opiate Mu), OPRM1 (gene 4988) (P35372 whole entry, looked up): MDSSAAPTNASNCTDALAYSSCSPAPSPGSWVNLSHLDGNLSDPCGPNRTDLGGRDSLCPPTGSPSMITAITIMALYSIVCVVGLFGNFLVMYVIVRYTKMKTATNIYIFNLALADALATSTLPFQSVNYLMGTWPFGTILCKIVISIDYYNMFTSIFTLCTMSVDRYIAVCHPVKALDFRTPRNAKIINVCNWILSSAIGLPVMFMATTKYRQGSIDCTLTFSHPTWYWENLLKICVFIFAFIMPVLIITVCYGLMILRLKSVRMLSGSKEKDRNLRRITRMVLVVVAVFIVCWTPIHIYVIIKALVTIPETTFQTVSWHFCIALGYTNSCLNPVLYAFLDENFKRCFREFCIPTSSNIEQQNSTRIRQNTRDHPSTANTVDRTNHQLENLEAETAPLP
Sequence of human Adenosine A2a Receptor (AdoRA2a), ADORA2A (gene 135) (P29274 whole entry, looked up): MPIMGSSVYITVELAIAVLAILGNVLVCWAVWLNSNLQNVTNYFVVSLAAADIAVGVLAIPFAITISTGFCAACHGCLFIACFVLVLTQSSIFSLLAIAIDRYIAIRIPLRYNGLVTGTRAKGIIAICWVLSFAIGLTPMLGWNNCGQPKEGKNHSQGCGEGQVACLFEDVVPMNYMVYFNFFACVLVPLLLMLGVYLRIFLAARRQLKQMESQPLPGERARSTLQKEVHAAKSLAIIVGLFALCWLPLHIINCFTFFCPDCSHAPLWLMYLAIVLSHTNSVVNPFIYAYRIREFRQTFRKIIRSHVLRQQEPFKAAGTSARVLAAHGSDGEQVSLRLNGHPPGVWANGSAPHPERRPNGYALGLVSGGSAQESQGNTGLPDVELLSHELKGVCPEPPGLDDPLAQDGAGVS
Sequence of human Thromboxane A2 Receptor (TXA2), TBXA2R (gene 6915) (P21731 whole entry, looked up): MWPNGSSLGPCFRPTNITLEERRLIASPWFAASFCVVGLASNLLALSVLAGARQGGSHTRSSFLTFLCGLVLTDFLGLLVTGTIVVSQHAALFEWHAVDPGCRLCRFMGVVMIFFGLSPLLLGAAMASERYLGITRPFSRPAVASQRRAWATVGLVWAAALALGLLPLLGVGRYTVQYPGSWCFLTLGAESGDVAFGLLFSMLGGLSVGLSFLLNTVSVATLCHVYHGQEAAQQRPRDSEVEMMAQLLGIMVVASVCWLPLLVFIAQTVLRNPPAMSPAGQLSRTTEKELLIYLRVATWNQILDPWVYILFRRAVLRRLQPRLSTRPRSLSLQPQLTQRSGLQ
Sequence of rat Thyrotropin Releasing Hormone Receptor (TRH), Trhr (gene 25570) (Q01717 whole entry, looked up): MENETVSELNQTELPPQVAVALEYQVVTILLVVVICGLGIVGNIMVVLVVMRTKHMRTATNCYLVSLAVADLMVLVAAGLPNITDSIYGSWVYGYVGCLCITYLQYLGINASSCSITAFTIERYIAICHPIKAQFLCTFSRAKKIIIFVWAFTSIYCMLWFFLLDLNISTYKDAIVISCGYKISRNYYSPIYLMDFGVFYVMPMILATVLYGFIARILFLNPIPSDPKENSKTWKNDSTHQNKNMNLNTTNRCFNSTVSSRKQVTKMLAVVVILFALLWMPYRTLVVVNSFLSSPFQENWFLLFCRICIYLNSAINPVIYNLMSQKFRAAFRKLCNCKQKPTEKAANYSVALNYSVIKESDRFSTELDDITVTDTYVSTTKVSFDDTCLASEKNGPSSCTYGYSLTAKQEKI
Sequence of Androgen Receptor/SRC-1 Co-activator, AR (gene 367) (P10275 whole entry, looked up, the tested form may be a part): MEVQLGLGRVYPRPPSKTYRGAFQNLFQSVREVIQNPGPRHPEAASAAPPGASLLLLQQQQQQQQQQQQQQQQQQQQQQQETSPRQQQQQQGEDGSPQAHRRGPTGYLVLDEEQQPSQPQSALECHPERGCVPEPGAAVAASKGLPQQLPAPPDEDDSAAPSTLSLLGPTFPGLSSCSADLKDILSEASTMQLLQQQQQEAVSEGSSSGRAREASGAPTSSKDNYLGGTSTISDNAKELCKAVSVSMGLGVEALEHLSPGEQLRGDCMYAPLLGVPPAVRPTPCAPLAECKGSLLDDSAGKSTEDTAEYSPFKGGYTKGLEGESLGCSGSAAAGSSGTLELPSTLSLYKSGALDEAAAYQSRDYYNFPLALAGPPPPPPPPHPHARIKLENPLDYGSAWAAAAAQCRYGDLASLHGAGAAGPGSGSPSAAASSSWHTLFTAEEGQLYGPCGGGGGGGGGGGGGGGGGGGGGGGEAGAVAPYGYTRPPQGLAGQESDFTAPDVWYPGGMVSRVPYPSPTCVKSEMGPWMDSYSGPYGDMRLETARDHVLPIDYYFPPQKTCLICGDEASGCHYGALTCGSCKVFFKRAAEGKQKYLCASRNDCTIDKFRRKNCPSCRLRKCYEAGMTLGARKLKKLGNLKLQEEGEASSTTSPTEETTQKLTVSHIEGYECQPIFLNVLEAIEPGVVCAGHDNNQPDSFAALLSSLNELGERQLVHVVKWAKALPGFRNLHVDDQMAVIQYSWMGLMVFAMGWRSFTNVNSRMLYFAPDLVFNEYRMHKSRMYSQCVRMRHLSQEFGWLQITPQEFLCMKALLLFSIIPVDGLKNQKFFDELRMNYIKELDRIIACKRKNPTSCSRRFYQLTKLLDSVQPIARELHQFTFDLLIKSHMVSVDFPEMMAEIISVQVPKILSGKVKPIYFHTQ

Take `C[C@@H]1CCN(C(=O)[C@H](CCCN=C(N)N)NS(=O)(=O)c2cccc3c2NC[C@H](C)C3)[C@@H](C(=O)O)C1`: the AC50 in experiment [1] was 0.894 µM (active).

With `COCCc1ccc(OCC(O)CNC(C)C)cc1` (configuration not stated), the result in [2] was inactive. Also, the AC50 in experiment [1] was 5.04 µM (active).

For `CCC(C)=O`, the compound was called inactive in experiment [3].

Regarding `Nc1ccc(Cl)c([N+](=O)[O-])c1`, the outcome in [2] was inactive.

With `CC(C)CC(C)CC(O)CC(C)C` (configuration not stated), the compound was called inactive in [4].

On to `CC(C)Nc1nc(N)nc(Cl)n1`, for which the AC50 in experiment [2] is 15.6 µM (active).

As for `NC(=S)NNC(N)=S`, the call in [5] and in experiment [6] was inactive.

With `CC(C)(N=C=O)c1cccc(C(C)(C)N=C=O)c1`, the AC50 is 36.7 µM (active) in experiment [7] and 32.8 µM (active) in experiment [6]. Moreover, the compound was classed as inactive in experiment [5].

Consider `CS(=O)(=O)c1ccc(C2=C(c3ccccc3)C(=O)OC2)cc1`, for which the result in [1] was inactive.

Take `CCCCCCCCCCCCCCCC(=O)OC/C=C(C)/C=C/C=C(C)/C=C/C1=C(C)CCCC1(C)C`: the compound was called inactive in experiment [2], in experiment [6] and in experiment [1]. Further, the AC50 in [8] was 41.1 µM (active).

In the case of `COC(=O)c1ccc([N+](=O)[O-])cc1`, the result in experiment [4] was inactive.

`Cc1cc(CCC(=O)OCCOCCOCCOC(=O)CCc2cc(C)c(O)c(C(C)(C)C)c2)cc(C(C)(C)C)c1O`: the AC50 in experiment [4] is 0.23 µM (active); in experiment [8], 0.721 µM (active).

On to `CN(C)C(=S)SC(=S)N(C)C`, for which the AC50 in experiment [7] is 30.8 µM (active); in experiment [5], 1.59 µM (active).

Turning to `COc1ccc(CCN2CCC(Nc3nc4ccccc4n3Cc3ccc(F)cc3)CC2)cc1`, the compound was classed as inactive in experiment [7] and in experiment [8]. Further, the AC50 in experiment [3] is 3.04 µM (active); in experiment [4] it was 0.227 µM (active); in [1], 0.115 µM (active); in experiment [9] it was 2.18 µM (active).

In the case of `C=CC(C)(O)CCC=C(C)C` (configuration not stated), the outcome in experiment [10] was inactive.

On to `CS(=O)(=O)OCCCCOS(C)(=O)=O`, for which the compound was called inactive in [1], in experiment [8], in experiment [12] and in [13]. The half-maximal activity concentration (AC50) in experiment [11] was 0.875 µM (active).

Take `CN(C)c1cccc(O)c1`: the compound was classed as inactive in experiment [10].

Turning to `CCOC(=O)[C@@H](C)Oc1ccc(Oc2nc3ccc(Cl)cc3o2)cc1`, the outcome in experiment [10] and in [14] was inactive.

`CCCCCC(=O)CC`: the call in experiment [10] was inactive.

`CCC(=O)O[C@@H]1C[C@H]2CC[C@]1(C)C2(C)C`: the call in experiment [10] was inactive.

For the compound `C1=CC2C3C=CC(C3)C2C1` (configuration not stated), the result in experiment [10] was inactive.

For the compound `CC(=O)O[C@H]1C[C@@H]2CC[C@@]1(C)C2(C)C`, the compound was classed as inactive in [10] and in [14].
